Each structure is given as a SMILES string. The panel holds about 83,000 compounds, 20% with a hit somewhere; the sample as a whole holds those more often.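 Single-concentration screen, 48 h exposure, 96-well plates. Endpoint: percent growth. Below 10 = active.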 Activity calls are given as the source filed them.

This test deals with ACHN renal. The experiment in a line: NCI-60 one-dose screen, 48 h (100 = growth as untreated, 0 = no growth, -100 = all killed). The conditions noted are these: 10 µM unless noted.
Turning to `O=C(CSc1nnc(-c2ccc(Cl)cc2)n1-c1ccccc1)Nc1ccc(Cl)cc1`, the growth was -2.97% (active).
Under `NC1[C@H]2CN(c3cnc(C(=O)Nc4cc(F)cc5cccnc45)cn3)C[C@@H]12` (stereo not given in full) stands 32.5% (inactive).
Under `CC1CCN(CC(=O)Nn2c(COc3ccccc3)nc3ccccc3c2=O)CC1` stands 102% (inactive).
With `CCCCSC1=C(Cl)CN(c2ccccc2)C1=O` the figure was 106% (inactive); with `CC1=Cc2ccccc2OC12C=Cc1ccccc1O2` (stereo not given), 88.4% (inactive); with `Brc1ccc(-c2cc(-c3ccc4c(c3)OC=CO4)n[nH]2)s1`, 97.7% (inactive).
Consider `CC1=C(C)C(=O)C(Nc2cccc(C(=O)OC(C)(C)C)c2)=CC1=O`, for which the growth is 86.4% (inactive).
With `CCCC/C(=C\c1ccc(O)c(O)c1)C(=O)NC(Cc1ccccc1)C(=O)C(=O)NCCc1ccc(OC)cc1` (stereo not given) the figure was 96.2% (inactive); with `CCN(CC)c1ccc(/C=N/NC(=O)c2ccc(NS(C)(=O)=O)cc2)c(O)c1`, 15.9% (inactive).
For `O=C(/C=C/C=C/c1csc(Br)n1)NO`, the growth is 92.6% (inactive).
Turning to `O=C(CCCCCCNC(=O)C(O)(O)C(F)(F)F)Nc1ncc(-c2ccc(Br)cc2)s1`, the growth was -32.1% (active).
With `Cc1cc(C)cc(NC2=C(Cl)C(=O)c3nc(C)ccc3C2=O)c1` the figure was 2.41% (active).
With `C[C@@H]1OCC2(CCN(c3cnc(C(=O)Nc4cc(F)cc5cccnc45)cn3)CC2)[C@@H]1N` the figure was 31.8% (inactive).
Under `CN1CCN(c2ccc(Nc3nc(NCCCNS(=O)(=O)c4ccccc4)c4sccc4n3)cc2)CC1` stands 20.2% (inactive); under `CCCCCCNC(=O)Oc1ccc(/C(=C(/C)c2ccc(OC)cc2)c2ccc(OCCN3CCCCCC3)cc2)cc1`, 47.7% (inactive).

For the origin of these results see PubChem BioAssay (NCI).
